This note sets out measurements from PubChem BioAssay AID1259421 (Broad Institute, 2018).

“And” between values parts separate entries of the source, which are not always exact repeats. Equal entries are not always repeated. Among all 6,400 compounds or so, about 610 (9.5%) were called active. No stated cut-off is given here; in the data, active means activity change below about -70%; inconclusive means no clear call, values can overlap the other calls; inactive means above that. For the sample, actives were picked, then their nearest neighbours and some compounds at random. A structure can be active in one record and inactive in another.

A short description of the assay: Toxoplasma gondii ME49Luc growth in HeLa cells, luciferase, no IFN-y, primary screen (AID 1259421). The settings on record: T. gondii ME49Luc in HeLa, 72 h, stronger effect = lower value, concentration not given here.
For `CCCC(C)NC(=O)c1ccc(Cl)c(Cl)c1` (stereo unspecified), the activity change, negative = inhibition was 6.33% (inactive).

Regarding `O=C(O)c1ccc(NC2OCC(O)C(O)C2O)cc1` (stereo unspecified), the activity change, negative = inhibition was 11.7% (inactive).

Take `O=C(O)CC(O)(CC(=O)O)C(=O)O`: the activity change, negative = inhibition is -79.3% (active).

With `Cc1cc(C)c(/C=C2\C(=O)Nc3ccccc32)[nH]1`, the activity change, negative = inhibition was 12.4% (inactive) and 24.8% (inactive).

For the compound `CC(=O)OC[C@H]1O[C@@](COC(C)=O)(O[C@H]2O[C@H](COC(C)=O)[C@@H](OC(C)=O)[C@H](OC(C)=O)[C@H]2OC(C)=O)[C@@H](OC(C)=O)[C@@H]1OC(C)=O`, the activity change, negative = inhibition is 4.98% (inactive).

As for `Cc1cc(Nc2cc(N3CCN(C)CC3)nc(Sc3ccc(NC(=O)C4CC4)cc3)n2)n[nH]1`, the activity change, negative = inhibition was -15.4% (inactive) and -14.2% (inactive) and -8.95% (inactive).

In the case of `C[N+](C)(C)CCOP(=O)(O)OC[C@H](O)CO`, the activity change, negative = inhibition is 7.52% (inactive).

Take `COC(=O)Nc1nc2ccc(C(=O)c3cccs3)cc2[nH]1`: the activity change, negative = inhibition was -78.8% (active) and -71.2% (active).

In the case of `COC(=O)c1cc(OC)c2c(c1-c1c(C(=O)OC)cc(OC)c3c1OCO3)OCO2`, the activity change, negative = inhibition is 11.4% (inactive).

As to `Nc1ncnc2c1ncn2[C@@H]1O[C@H](CO)[C@@H](O)[C@H]1O`, the activity change, negative = inhibition is 6.4% (inactive).

As to `Cc1ccc(O)c(N=Nc2ccccc2)n1`, the activity change, negative = inhibition is 8.22% (inactive) and 3.77% (inactive).

Take `COc1cc([C@@H]2c3cc4c(cc3C(OC3OC5COC(C)OC5C(O)C3O)C3OCC(=O)[C@@H]32)OCO4)cc(OC)c1O` (stereo partly specified): the activity change, negative = inhibition was -24.1% (inactive).

As for `O=C(O)C1[O][Sb]2([O][Sb]34[O]C(C(=O)O)C([O]3)C(C(O)CO)[O]4)[O]C(C(O)CO)C1[O]2` (stereo unspecified), the activity change, negative = inhibition is -75.8% (active).

`CCOc1ccc(N=C(C)Nc2ccc(OCC)cc2)cc1`: the activity change, negative = inhibition is 3.11% (inactive).

As for `S=c1[nH]c2ccccc2s1`, the activity change, negative = inhibition was 14.8% (inactive) and 4.19% (inactive).

With `Cc1c(NC(=O)c2cc3c(s2)CCCC3)cccc1-c1cn(C)c(=O)c(Nc2ccc(C3C(=O)N(C)CCN3C)cc2)n1` (stereo unspecified), the activity change, negative = inhibition was 97.9% (inactive).

Turning to `O=C1c2ccccc2C(=O)C1c1ccccc1`, the activity change, negative = inhibition was -3.55% (inactive).

In the case of `CN(C)CC[C@H](CSc1ccccc1)Nc1ccc(S(=O)(=O)NC(=O)c2ccc(N3CCN(Cc4ccccc4-c4ccc(Cl)cc4)CC3)cc2)cc1[N+](=O)[O-]`, the activity change, negative = inhibition is -28.3% (inactive).

Take `CC(C)n1c(/C=C/[C@@H](O)C[C@@H](O)CC(=O)O)c(-c2ccc(F)cc2)c2ccccc21`: the activity change, negative = inhibition is -79.8% (active) and 10.3% (inactive).

`CC(=O)CC(=O)O`: the activity change, negative = inhibition was -0.799% (inactive).

Turning to `C[C@]12CCC(=O)C=C1CCC1C2[C@@H](O)C[C@@]2(C)C1CC[C@]2(O)C(=O)COC(=O)CCC(=O)O` (stereo partly specified), the activity change, negative = inhibition was -4.51% (inactive) and -4.05% (inactive).
